# Most compounds without a hit are left out; they make up all but 7.5% or so of the library.
# NPC1 promoter act – activators of NPC1 promoter | Huh7 NPC1 promoter luciferase reporter, 24 h | Potency, µM (highest dose often 9.22 µM), usual class: activators | 2.4% of 320,000 active | AID 485313; also: nearly all actives have a fitted effect of over 60% in size
#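 Quantitative HTS used a cell-based reporter: Huh7 cells stably bearing the NPC1 promoter upstream of luciferase were treated with compounds for 24 h, and promoter activation was read as luminescence.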
# FLuc counter – inhibits or activates purified firefly luciferase, miR-21 counter-screen; 6.9% of 360,000 active; P08659; Potency, µM (top dose mostly 57.5 µM), hits mostly inhibitors; purified FLuc, Km substrates, luminescence inhibition; also: nearly all actives have a fitted effect of over 55% in size
# Target sequence (P08659 whole entry, looked up): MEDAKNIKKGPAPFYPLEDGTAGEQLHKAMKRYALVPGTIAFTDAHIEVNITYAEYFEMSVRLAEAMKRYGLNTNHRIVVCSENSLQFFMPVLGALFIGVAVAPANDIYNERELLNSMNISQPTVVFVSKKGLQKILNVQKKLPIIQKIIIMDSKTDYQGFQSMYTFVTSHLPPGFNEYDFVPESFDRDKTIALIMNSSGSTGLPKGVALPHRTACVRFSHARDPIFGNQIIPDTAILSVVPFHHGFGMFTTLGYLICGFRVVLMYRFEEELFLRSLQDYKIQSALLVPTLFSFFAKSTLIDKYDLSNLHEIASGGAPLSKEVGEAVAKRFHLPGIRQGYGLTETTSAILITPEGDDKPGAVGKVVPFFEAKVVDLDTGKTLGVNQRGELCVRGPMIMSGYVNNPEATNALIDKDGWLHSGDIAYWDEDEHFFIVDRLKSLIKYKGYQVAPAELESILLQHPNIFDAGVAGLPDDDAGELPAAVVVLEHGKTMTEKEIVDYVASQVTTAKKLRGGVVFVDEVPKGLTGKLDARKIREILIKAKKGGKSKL
#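 Purified P. pyralis luciferase, 10 nM final, with Km-level 10 uM D-luciferin and 10 uM ATP in 50 mM Tris acetate pH 7.5, 10 mM Mg acetate, 0.01% Tween-20, 0.05% BSA; 6-point qHTS titration about 60 µM downward; luminescence read.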
# ELG1 genotoxic – genotoxicity induction in ELG1-luciferase HEK293T cells; Potency, µM (top dose mostly 46 µM), most hits filed as activators; 1.3% of 330,000 active; HEK293T ELG1-luciferase reporter, luminescence, 16 h; also: nearly all actives have a fitted effect of over 60% in size
#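 HEK293T cells expressing luciferase-tagged ELG1 were treated with compound or DMSO for 16 hr at 37°C. Luciferase activity was then read after 30 min with ONE-Glo at room temperature; rising signal flags genetic stress.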
# KinaseGlo FLuc – counter-screen: inhibitors of Kinase-Glo firefly luciferase. AID 1379. 0.28% of 200,000 active. Kinase-Glo luciferase, ATP luminescence, 8 min. Q27757. Potency, µM (top dose mostly 38.3 µM), usual class: inhibitors; also: nearly all actives have a fitted effect of over 60% in size
#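 Compounds were added to a substrate mix at pH 7.2 (50 mM imidazole, 10 uM ATP, within the enzyme's linear range), followed by Kinase-Glo detection reagent; luminescence was measured after 8 minutes at ambient temperature.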
# Rab9 prom act – activates the Rab9 promoter; AID 485297; 2.8% of 320,000 active; Potency, µM (series often up to 9.22 µM), hits mostly activators; Huh7 Rab9 promoter-luciferase reporter, luminescence, 24 h; also: nearly all actives have a fitted effect of over 60% in size
#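 Huh7 cells stably carrying a Rab9 promoter-luciferase reporter, 1500 cells per well in OP-MEM I with 10% FBS, treated with compound 24 hours at 37C. Luciferase activity read by luminescence after 10 minutes with Amplite reagent.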
# SMN2 splice enh – increases expression of the SMN2 splice variant; Potency, µM (doses to about 46.1 µM), most hits filed as activators; HEK293 SMN2-luciferase splicing reporter, luminescence, 30-36 h; AID 1458; 2.8% of 210,000 active; also: nearly all actives have a fitted effect of over 55% in size
#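 HEK293 cells carry an SMN2 […]–luciferase reporter in which exon 7 inclusion puts luciferase in frame. Cells were plated 10-12 h before compound addition, then incubated 30-36 h at 37C. ONE-Glo luminescence was read; sodium butyrate at 4.5 mM final served as control.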
# Hits are given with their value; - = inactive; ? = inconclusive; . = no result shown; [ ] = another dose, or the depositor's remark. Calls follow the shape of the dose curve; as a rule, active = well fitted curve in the direction sought with a large enough effect; inconclusive = small, poorly fitted or top-dose-only effect, or another doubt; inactive = no such curve, though single readings can be large; an effect the other way counts as inactive or inconclusive.
SMILES,NPC1 promoter act,FLuc counter,ELG1 genotoxic,KinaseGlo FLuc,Rab9 prom act,SMN2 splice enh
CCC(=O)NCCc1nc2cc(NC(=O)c3ccc(F)cc3)ccc2n1C,1.3µM,17µM,7.3µM,.,2.8µM,.
CN1C(=O)c2ccccc2Sc2ccc(NC(=O)c3ccccc3F)cc21,.,-,.,.,.,.
CCCn1nnc(NC(=O)c2sc3ccccc3c2Cl)n1,?,27µM,9.2µM,-,3.2µM,?
O=C(CCC(=O)c1cccs1)OCc1nc2ccccc2s1,-,?,-,-,-,-
O=C(Nc1cccc2cccnc12)c1ccc2c(c1)OCCO2,-,12µM,?,-,?,-
CCCCn1c(=O)[nH]c(=O)c2c(C(=O)OCC)cc(-c3ccc(OC(F)F)cc3)nc21,-,-,?,-,-,-
Cc1cc(C)c(NC(=O)c2ccc3c(c2)CCN3S(C)(=O)=O)c(C)c1,-,-,-,.,-,.
COC(=O)c1cc(-c2ccc(OC)cc2)nc2nc(SC)[nH]c(=O)c12,-,5.36µM,-,.,-,.
CCOc1ccc(Cc2nc(N)nc(N)n2)cc1,-,-,-,-,-,-
COc1ccc(Cl)cc1NS(=O)(=O)c1cccc(C(=O)NCC(c2ccco2)N(C)C)c1 (stereo unspecified),-,-,-,.,-,.
COc1ccc(CNC(=O)CSc2nnc3c(n2)[nH]c2ccc(OC)cc23)cc1,-,-,-,.,-,.
COc1ccc(-c2nn(-c3ccccc3)cc2/C=C/C(=O)NCCCn2ccnc2)cc1OC,-,27µM,-,-,-,.
CCN(CC)c1ccc(/C=C(\C#N)C(N)=S)cc1,-,21.3µM,-,.,-,.
CC(=Nc1ccc(C)c(C)c1)C1=C(O)CSC1=O,-,11µM,18µM,-,?,?
CCC(=O)C1=C(c2cccc(OC)c2)N(C(=O)CC)n2c(nnc2C2CCCCC2)S1,.,-,.,.,.,.
O=S(=O)(/N=C(/NC(=S)Nc1ccccc1)c1ccccc1)c1ccc(Cl)cc1,-,24µM,?,.,-,.
CCCn1c(=O)c(C(=O)N/N=C/c2ccc(F)cc2)c(O)c2ccccc21,-,-,-,.,-,.
C=CCn1c(C)cc(C(=O)COc2ncnc3sccc23)c1C,0.89µM,2.4µM,2.6µM,-,0.79µM,5.6µM
COCCN(C(=O)COC(=O)/C=C/c1ccc2ccccc2n1)c1c(N)n(Cc2ccccc2)c(=O)[nH]c1=O,-,?,-,.,-,.
Cc1ccc(NC(=O)C2CCC(CNS(=O)(=O)c3csc(C(N)=O)c3)CC2)cc1Cl (stereo unspecified),.,-,.,.,.,.
C/C(=N\Nc1ccc(C(=O)O)cc1)c1ccc(Br)cc1,?,0.19µM,?,.,0.0891µM,.
CN(Cc1ccccc1)c1nc2c(S(=O)(=O)c3cccc(Cl)c3)nnn2c2ccsc12,.,-,.,.,.,.
CN(c1cccc(NC(=O)c2ccc(C(C)(C)C)cc2)c1)S(C)(=O)=O,-,0.48µM,-,-,?,.
S=C1SCN(Cc2cccnc2)CN1Cc1cccnc1,-,-,-,.,-,.
Oc1cccc2ccc(/C=C/c3cccs3)nc12,?,2.1µM,2.2µM,-,2.8µM,-
SMILES,NPC1 promoter act,FLuc counter,ELG1 genotoxic,KinaseGlo FLuc,Rab9 prom act,SMN2 splice enh
CC(=O)Nc1ccc(NC(=O)c2cc(-c3ccc(C)c(C)c3O)n[nH]2)cc1,-,5.4µM,-,.,-,.
CCC(C)c1ccc2oc(-c3ccc(NC(=O)Cn4cnc5c(=O)n(C)c(=O)n(C)c54)cc3)nc2c1 (stereo unspecified),-,12µM,-,-,?,-
O=S(=O)(c1ccc(Br)s1)N1CCN(c2ccc(F)cc2)CC1,-,-,-,.,-,.
COc1cccc(N/C=C/C(=O)c2ccc(Cl)cc2)c1,0.5µM,0.54µM,1.2µM,-,0.5µM,4.5µM
COc1ccc(CC(=O)Nc2cc(-c3nc4cccnc4s3)ccc2C)cc1,.,0.67µM,.,.,.,.
Cc1ccc(N=Nc2ccc3ccccc3c2O)cc1,0.56µM,0.24µM,?,.,2.5µM,.
Cc1nc(-c2ccccc2)cc(=O)[nH]1,-,-,-,-,-,-
COc1ccc(/C=C2\SC(=S)N(Cc3cccnc3)C2=O)cc1C,-,5.4µM,-,-,-,-
O=C(NC(Cc1ccccc1)C(=O)O)/C(=C/c1ccccc1)NC(=O)c1cccc(Br)c1 (stereo unspecified),-,?,-,-,-,-
Cc1cc(C)c2c(N)c3cccc(C)c3nc2n1,-,-,-,-,-,18µM
O=C(CN1C(=O)COc2ccc(S(=O)(=O)N3CCCCCC3)cc21)N1CCN(c2ccc(Cl)cc2)CC1,.,-,.,.,.,-
CC(=O)NS(=O)(=O)c1ccc(NC(=O)c2cc(-c3ccc(C)cc3)nc3ccccc23)cc1,-,8.49µM,-,-,-,-
CCC(=O)Nc1cc(OC)c(NC(=O)c2ccccc2)cc1OC,-,-,-,-,-,?
N#Cc1c(NC(=S)NC(=O)c2ccccc2)sc2c1CCCC2,-,?,-,-,?,-
Cc1cc(Nc2cccc(Br)c2)n2c(nc3ccccc32)c1C#N,.,-,.,.,.,-
O=[N+]([O-])c1cc(-c2nc(-c3ccccc3)no2)ccc1NCc1cccnc1,.,-,.,.,.,.
CCCC(C(=O)Nc1ccc(S(=O)(=O)Nc2nccs2)cc1)c1ccccc1 (stereo unspecified),-,-,-,.,-,.
COc1cc(NC(=O)c2ccc3c(c2)OCO3)c2ncccc2c1,-,1.9µM,-,-,-,-
C=CCn1cnc2c(sc3nc(C)cc(C)c32)c1=O,-,17µM,?,.,-,.
COc1ccccc1NS(=O)(=O)c1cccc(C(=O)N/N=C/c2c(CO)cnc(C)c2O)c1,-,-,-,.,-,.
CC1CCN(c2nc(-c3cccnc3)nc3scc(-c4ccccc4)c23)CC1,-,-,-,-,-,-
CCCN(CC(=O)Nc1ccccc1OC)Cc1c(O)ccc2ccccc12,-,-,-,.,-,.
O=C(NC1CC1)C1CCCN1S(=O)(=O)c1ccc2ccccc2c1 (stereo unspecified),-,-,-,-,-,11µM
CN(C)c1cccc(C(=O)NC2CCCCCC2)c1,?,13µM,18µM,-,3.2µM,13µM
Clc1ccc(-c2nc(Cc3ccccc3)no2)cc1,?,12µM,21µM,-,?,-
SMILES,NPC1 promoter act,FLuc counter,ELG1 genotoxic,KinaseGlo FLuc,Rab9 prom act,SMN2 splice enh
CC(=O)Nc1sc(N/N=C/c2ccc(C)cc2)nc1-c1ccc(C)cc1,-,8.5µM,-,.,-,.
COC(=O)c1sc2cccc(F)c2c1S(=O)(=O)N1CCN(c2ccc(C)cc2C)CC1,.,-,.,.,.,.
CCCCOc1ccc(C(=S)N2CCC(C(N)=O)CC2)cc1,?,24µM,?,-,4.5µM,?
Cc1ccccc1Cn1cc(NC(=O)c2cc(-c3ccc(Cl)cc3)on2)cn1,.,-,.,.,.,-
CC(C)(C)c1ccc(C(=O)N2CC(=O)Nc3ccc(F)cc3C2c2ccc(F)cc2)cc1 (stereo unspecified),.,-,.,.,.,-
CCC1CCCCN1CCCNC(=O)Cn1c(=O)c2cccn2c2cccnc21 (stereo unspecified),-,-,-,.,-,.
O=C(c1cc(-c2ccccc2)nc2ccccc12)N1CCN(c2ccccc2O)CC1,-,11µM,-,.,-,.

# From PubChem
